Source: the supplement of paper PMC11001985

Compound: C#CCNC(=O)CCSSCCC(=O)NCCc1ccc(C=O)c(C=O)c1
Assay: lysine labeling ratio R10:1 (500 µM / 50 µM probe), SILAC-ABPP in living cells; higher = lower intrinsic lysine reactivity toward the probe, active = 2 or less
Conditions: HeLa; probe concentrations 500 vs 50 µM
In short: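 For each lysine, R is the median over forward and reverse replicates of the filtered median MS1 peptide ratio of high probe to low probe. The probe, an alkyne-tagged, disulfide-linked lysine probe, was given at 500 µM or 50 µM to living SILAC light and heavy HeLa cells in PBS at room temperature, with label swaps. Values are capped at 20.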

Target: C3 (lysine site: K1546) (UniProt P01024)
- lysine labeling ratio R10:1: 4.18 (inactive)

Target: ITGA1 (lysine site: K563) (UniProt P56199)
- lysine labeling ratio R10:1: 5.65 (inactive)

Target: MYH9 (lysine site: K835) (UniProt P35579)
UniProt P35579, sequence (P35579 whole entry): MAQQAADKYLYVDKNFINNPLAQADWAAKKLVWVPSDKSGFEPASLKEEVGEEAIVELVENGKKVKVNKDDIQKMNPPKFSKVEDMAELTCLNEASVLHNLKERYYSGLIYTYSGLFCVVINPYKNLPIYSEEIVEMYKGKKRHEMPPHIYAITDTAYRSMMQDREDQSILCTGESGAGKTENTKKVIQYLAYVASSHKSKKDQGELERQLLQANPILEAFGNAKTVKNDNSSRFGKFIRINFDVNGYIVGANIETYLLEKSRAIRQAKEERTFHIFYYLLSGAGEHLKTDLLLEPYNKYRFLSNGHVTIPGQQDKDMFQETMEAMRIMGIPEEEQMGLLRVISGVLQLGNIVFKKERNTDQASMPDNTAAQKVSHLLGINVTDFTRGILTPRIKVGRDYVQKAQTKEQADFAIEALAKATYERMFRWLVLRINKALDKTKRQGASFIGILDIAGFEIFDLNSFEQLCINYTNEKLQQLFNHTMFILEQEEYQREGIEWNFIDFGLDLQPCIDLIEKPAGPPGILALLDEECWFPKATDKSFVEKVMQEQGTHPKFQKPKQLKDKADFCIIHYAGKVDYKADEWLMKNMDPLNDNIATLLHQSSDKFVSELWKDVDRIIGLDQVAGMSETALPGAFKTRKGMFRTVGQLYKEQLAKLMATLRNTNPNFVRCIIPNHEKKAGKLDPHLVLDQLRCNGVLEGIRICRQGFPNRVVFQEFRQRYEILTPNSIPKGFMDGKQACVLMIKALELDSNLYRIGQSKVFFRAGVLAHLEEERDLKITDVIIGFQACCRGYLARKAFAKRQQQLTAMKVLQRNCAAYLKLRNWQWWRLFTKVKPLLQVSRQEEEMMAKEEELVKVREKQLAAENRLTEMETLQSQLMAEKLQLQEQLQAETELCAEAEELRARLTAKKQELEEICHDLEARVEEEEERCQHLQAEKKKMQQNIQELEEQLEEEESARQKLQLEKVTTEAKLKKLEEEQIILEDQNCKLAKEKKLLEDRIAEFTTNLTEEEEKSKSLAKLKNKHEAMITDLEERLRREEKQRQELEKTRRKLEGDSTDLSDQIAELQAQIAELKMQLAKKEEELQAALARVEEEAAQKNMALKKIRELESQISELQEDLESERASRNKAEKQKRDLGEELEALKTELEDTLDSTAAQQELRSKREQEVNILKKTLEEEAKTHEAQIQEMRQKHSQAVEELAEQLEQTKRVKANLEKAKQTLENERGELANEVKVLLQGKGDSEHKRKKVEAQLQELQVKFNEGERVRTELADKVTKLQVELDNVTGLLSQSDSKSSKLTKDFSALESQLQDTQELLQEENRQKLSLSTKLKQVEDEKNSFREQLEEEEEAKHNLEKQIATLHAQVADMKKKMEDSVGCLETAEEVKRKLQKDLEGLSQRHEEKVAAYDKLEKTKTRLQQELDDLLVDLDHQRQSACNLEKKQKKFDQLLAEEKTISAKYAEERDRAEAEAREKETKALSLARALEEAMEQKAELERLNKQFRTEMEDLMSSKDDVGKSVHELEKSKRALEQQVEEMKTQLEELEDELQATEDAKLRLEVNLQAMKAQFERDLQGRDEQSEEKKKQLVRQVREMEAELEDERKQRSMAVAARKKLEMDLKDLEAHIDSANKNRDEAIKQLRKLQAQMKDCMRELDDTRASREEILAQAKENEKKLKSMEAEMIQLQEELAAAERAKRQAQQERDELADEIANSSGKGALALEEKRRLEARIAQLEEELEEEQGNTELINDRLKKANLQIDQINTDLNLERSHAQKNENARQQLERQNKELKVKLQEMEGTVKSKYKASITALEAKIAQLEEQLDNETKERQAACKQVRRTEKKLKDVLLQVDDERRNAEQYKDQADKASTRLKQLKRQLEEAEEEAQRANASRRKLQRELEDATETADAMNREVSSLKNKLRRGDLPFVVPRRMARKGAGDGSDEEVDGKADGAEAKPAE
- lysine labeling ratio R10:1: 8.12 (inactive)

Target: ARPC3 (lysine site: K29) (UniProt O15145)
- lysine labeling ratio R10:1: 1.49 (active)

Target: UniProt P02533 (lysine site: K405)
- lysine labeling ratio R10:1: 7.37 (inactive)

Target: TSPAN6 (lysine site: K179) (UniProt O43657)
- lysine labeling ratio R10:1: 1.94 (active)

Target: UniProt P52803 (lysine site: K180)
- lysine labeling ratio R10:1: 6.21 (inactive)

Target: CALD1 (lysine site: K674) (UniProt Q05682)
- lysine labeling ratio R10:1: 2.25 (inactive)

Target: FLNA (lysine site: K837) (UniProt P21333)
- lysine labeling ratio R10:1: 4.31 (inactive)

Target: IQGAP1 (lysine site: K1389) (UniProt P46940)
UniProt P46940, sequence (P46940 whole entry): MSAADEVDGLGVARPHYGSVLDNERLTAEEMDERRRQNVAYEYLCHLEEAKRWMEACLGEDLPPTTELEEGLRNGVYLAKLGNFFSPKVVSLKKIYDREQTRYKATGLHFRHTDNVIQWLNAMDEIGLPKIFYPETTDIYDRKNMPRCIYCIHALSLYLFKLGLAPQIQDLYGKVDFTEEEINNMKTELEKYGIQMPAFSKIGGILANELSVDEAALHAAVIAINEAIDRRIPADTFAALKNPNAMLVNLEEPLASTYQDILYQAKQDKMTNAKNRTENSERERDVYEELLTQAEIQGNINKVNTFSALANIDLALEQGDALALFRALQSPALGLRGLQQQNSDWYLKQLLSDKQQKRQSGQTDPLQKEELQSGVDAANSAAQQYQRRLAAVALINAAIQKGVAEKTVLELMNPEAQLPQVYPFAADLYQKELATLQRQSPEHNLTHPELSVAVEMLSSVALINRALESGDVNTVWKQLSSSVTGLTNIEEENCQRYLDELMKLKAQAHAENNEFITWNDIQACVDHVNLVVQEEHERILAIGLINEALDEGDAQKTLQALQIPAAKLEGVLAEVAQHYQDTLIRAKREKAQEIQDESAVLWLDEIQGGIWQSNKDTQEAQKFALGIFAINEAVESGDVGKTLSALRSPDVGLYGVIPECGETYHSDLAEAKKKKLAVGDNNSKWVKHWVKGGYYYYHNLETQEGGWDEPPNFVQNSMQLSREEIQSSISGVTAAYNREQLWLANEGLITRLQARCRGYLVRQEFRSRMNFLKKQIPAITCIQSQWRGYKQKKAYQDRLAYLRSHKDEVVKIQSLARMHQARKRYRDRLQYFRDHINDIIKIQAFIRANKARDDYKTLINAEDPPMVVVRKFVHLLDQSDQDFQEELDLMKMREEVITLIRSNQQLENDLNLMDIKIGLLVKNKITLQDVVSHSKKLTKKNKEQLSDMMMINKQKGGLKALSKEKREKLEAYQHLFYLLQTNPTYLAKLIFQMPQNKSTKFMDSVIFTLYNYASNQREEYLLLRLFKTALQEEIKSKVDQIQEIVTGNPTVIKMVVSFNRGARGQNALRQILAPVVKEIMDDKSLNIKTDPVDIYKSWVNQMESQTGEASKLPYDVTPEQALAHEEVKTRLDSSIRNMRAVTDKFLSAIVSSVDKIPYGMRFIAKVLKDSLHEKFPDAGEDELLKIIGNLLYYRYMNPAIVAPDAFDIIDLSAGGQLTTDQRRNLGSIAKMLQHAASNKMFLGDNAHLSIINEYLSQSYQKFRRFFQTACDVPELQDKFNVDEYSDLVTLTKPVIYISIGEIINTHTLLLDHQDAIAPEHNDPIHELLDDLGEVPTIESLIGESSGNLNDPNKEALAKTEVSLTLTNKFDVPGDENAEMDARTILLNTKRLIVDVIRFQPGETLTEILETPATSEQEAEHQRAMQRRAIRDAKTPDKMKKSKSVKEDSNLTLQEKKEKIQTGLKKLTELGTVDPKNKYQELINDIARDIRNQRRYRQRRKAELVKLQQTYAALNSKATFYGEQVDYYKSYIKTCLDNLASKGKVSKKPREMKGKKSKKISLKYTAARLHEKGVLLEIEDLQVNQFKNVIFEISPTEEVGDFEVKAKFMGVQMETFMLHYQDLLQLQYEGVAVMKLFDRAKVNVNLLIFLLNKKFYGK
- lysine labeling ratio R10:1: 5.25 (inactive)

Target: TFRC (lysine site: K358) (UniProt P02786)
- lysine labeling ratio R10:1: 1.48 (active)

Target: HNRNPM (lysine site: K388) (UniProt P52272)
- lysine labeling ratio R10:1: 6.02 (inactive)

Target: PSMA3 (lysine site: K65) (UniProt P25788)
UniProt P25788, sequence (P25788 whole entry): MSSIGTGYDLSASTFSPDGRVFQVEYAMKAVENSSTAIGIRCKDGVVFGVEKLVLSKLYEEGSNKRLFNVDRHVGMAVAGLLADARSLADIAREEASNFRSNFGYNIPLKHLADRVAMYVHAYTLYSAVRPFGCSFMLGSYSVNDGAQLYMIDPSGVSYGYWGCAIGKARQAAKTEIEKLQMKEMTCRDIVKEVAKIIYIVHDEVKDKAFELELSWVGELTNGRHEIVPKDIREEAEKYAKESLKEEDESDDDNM
- lysine labeling ratio R10:1: 1.97 (active)

Target: UniProt Q9NYQ7 (lysine site: K548)
- lysine labeling ratio R10:1: 1.02 (active)

Target: SUB1 (lysine site: K39) (UniProt P53999)
- lysine labeling ratio R10:1: 1.42 (active)

Target: ITGA3 (lysine site: K897) (UniProt P26006)
- lysine labeling ratio R10:1: 1.68 (active)

Target: LAMC1 (lysine site: K1039) (UniProt P11047)
- lysine labeling ratio R10:1: 3.94 (inactive)

Target: MYH9 (lysine site: K1867) (UniProt P35579)
- lysine labeling ratio R10:1: 2.53 (inactive)

Target: EEF1G (lysine site: K243) (UniProt P26641)
- lysine labeling ratio R10:1: 1.4 (active)

Target: PPL (lysine site: K492) (UniProt O60437)
- lysine labeling ratio R10:1: 1.71 (active)

Target: CAPZB (lysine site: K223) (UniProt P47756)
- lysine labeling ratio R10:1: 2.76 (inactive)

Target: KIRREL (lysine site: K67) (UniProt Q96J84)
- lysine labeling ratio R10:1: 0.92 (active)

Target: PRDX2 (lysine site: K196) (UniProt P32119)
- lysine labeling ratio R10:1: 2.99 (inactive)

Target: MCAM (lysine site: K217) (UniProt P43121)
- lysine labeling ratio R10:1: 2.14 (inactive)

Target: FBLN1 (lysine site: K649) (UniProt P23142)
- lysine labeling ratio R10:1: 2.26 (inactive)

Target: ACTR3 (lysine site: K348) (UniProt P61158)
- lysine labeling ratio R10:1: 1.4 (active)

Target: NPTN (lysine site: K244) (UniProt Q9Y639)
- lysine labeling ratio R10:1: 8.84 (inactive)

Target: PGRMC1 (lysine site: K105) (UniProt O00264)
UniProt O00264, sequence (O00264 whole entry): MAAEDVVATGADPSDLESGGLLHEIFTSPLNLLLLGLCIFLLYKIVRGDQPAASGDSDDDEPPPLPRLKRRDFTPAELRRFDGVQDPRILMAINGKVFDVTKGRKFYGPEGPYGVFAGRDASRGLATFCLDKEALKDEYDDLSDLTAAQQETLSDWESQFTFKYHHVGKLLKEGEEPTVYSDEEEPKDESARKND
- lysine labeling ratio R10:1: 2.63 (inactive)

Target: FN1 (lysine site: K248) (UniProt P02751)
- lysine labeling ratio R10:1: 2.7 (inactive)

Target: CCT6A (lysine site: K199) (UniProt P40227)
- lysine labeling ratio R10:1: 0.593 (active)

Target: ALDOA (lysine site: K13) (UniProt P04075)
- lysine labeling ratio R10:1: 8.82 (inactive)

Target: UniProt P62244 (lysine site: K71)
- lysine labeling ratio R10:1: 3.24 (inactive)

Target: IQGAP1 (lysine site: K1128) (UniProt P46940)
- lysine labeling ratio R10:1: 2.31 (inactive)

Target: PGK1 (lysine site: K323) (UniProt P00558)
- lysine labeling ratio R10:1: 5.55 (inactive)

Target: EZR (lysine site: K143) (UniProt P15311)
- lysine labeling ratio R10:1: 2.46 (inactive)

Target: SPTAN1 (lysine site: K2000) (UniProt Q13813)
- lysine labeling ratio R10:1: 0.553 (active)

Target: HNRNPC (lysine site: K94) (UniProt P07910)
- lysine labeling ratio R10:1: 3.25 (inactive)

Target: EPHB4 (lysine site: K474) (UniProt P54760)
UniProt P54760, sequence (P54760 whole entry): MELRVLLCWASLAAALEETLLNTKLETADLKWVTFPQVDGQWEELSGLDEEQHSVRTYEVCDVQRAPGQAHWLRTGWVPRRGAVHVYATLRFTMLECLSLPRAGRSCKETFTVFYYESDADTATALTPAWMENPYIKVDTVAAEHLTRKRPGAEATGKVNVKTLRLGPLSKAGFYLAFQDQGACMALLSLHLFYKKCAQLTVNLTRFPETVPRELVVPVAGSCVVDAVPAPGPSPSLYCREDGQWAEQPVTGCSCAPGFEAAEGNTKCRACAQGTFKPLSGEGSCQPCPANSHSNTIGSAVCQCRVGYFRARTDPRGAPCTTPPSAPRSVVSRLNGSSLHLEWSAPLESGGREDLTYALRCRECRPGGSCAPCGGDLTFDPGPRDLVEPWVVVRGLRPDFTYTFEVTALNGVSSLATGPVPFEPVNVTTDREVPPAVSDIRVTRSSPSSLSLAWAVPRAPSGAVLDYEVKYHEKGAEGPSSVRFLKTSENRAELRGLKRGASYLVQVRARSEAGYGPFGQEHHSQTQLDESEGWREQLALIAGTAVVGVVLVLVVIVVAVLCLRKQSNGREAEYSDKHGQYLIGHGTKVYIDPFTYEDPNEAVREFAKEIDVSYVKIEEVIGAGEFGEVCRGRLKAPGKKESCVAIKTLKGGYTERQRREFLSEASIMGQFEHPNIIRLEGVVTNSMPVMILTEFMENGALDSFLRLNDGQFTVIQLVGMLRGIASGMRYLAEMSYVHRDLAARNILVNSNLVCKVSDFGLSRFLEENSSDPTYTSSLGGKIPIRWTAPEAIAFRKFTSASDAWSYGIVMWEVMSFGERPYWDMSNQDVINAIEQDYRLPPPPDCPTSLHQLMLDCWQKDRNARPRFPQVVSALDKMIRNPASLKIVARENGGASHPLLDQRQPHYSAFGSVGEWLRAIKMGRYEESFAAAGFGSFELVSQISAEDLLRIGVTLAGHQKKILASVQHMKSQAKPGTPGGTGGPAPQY
- lysine labeling ratio R10:1: 0.746 (active)

Target: PLXNA2 (lysine site: K542) (UniProt O75051)
- lysine labeling ratio R10:1: 1.9 (active)

Target: PSMD1 (lysine site: K890) (UniProt Q99460)
- lysine labeling ratio R10:1: 1.11 (active)

Target: UniProt P63218 (lysine site: K12)
- lysine labeling ratio R10:1: 5.18 (inactive)

Target: IARS (lysine site: K375) (UniProt P41252)
- lysine labeling ratio R10:1: 1.66 (active)

Target: PNN (lysine site: K262) (UniProt Q9H307)
- lysine labeling ratio R10:1: 1.08 (active)

Target: UniProt P26012 (lysine site: K515)
- lysine labeling ratio R10:1: 1.07 (active)

Target: IGF2R (lysine site: K1873) (UniProt P11717)
- lysine labeling ratio R10:1: 0.826 (active)

Target: UniProt Q15149 (lysine site: K1626)
- lysine labeling ratio R10:1: 2.37 (inactive)
